Source: PubChem (National Center for Advancing Translational Sciences (NCATS))
Sampled rows, rich in hits. Any-hit rate of the full collection: about 1.1%.
SNCA expr inhib – Primary qHTS assay for inhibitors of alpha-synuclein gene (SNCA) expression. 140,000 tested, 0.17% active. AID 1671194, 2021. Potency, µM (titrated, usually from 57.2 µM), hits mostly inhibitors. HEK-293 SNCA-luciferase knock-in, luminescence, 24 h; also: nearly all actives have a fitted effect of over 45% in size
GPT2 inhibitor – Primary qHTS assay for inhibitors of Glutamate pyruvate transaminase 2 (GPT2) | Potency, µM (top dose mostly 57.7 µM), usual class: inhibitors | Alanine aminotransferase 2 (Homo sapiens), Q8TD30 | 100,000 tested, 0.25% active | Recombinant GPT2, coupled pyruvate oxidase/HRP Amplex Red fluorescence | AID 1671188, 2021; also: nearly all actives have a fitted effect of over 60% in size
Target sequence (Q8TD30 whole entry, looked up): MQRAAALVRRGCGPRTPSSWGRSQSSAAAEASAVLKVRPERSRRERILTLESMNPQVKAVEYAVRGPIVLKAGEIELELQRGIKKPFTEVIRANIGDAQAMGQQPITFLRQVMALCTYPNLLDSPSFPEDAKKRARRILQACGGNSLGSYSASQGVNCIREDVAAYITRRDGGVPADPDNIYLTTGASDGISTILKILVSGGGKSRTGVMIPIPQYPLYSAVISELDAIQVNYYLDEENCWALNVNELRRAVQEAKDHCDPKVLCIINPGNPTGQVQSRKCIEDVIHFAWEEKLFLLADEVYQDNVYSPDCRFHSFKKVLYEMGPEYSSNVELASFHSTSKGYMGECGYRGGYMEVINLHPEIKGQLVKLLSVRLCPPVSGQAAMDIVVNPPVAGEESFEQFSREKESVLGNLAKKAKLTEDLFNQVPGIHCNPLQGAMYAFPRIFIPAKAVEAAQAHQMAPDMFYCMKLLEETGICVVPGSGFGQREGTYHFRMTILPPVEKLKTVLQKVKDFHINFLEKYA
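Inhibition is scored from Amplex Red fluorescence generated when pyruvate oxidase and HRP act on pyruvate released by GPT2. Reactions contain 10ng/uL enzyme, 250uM a-KG and 2mM L-alanine and run 30 min at room temperature.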
HEK293 viab – GF-AFC viability counterscreen for inhibitors of alpha-synuclein gene (SNCA) expression. 150,000 tested, 0.12% active. HEK-293-SNCA-luc viability, GF-AFC fluorescence, 24 h. Potency, µM (doses to about 57.1 µM), usual class: cytotoxic; also: nearly all actives have a fitted effect of over 30% in size
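Cytotoxicity counterscreen: after 24 h compound treatment of genome-edited SNCA-luciferase HEK-293 cells, live-cell protease substrate GF-AFC read by fluorescence after 30 min; activity scaled between DMSO (0%) and medium-only (-100%), curves Hill-fitted.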
IP6K1 inhibitor – Primary qHTS assay for small molecule inhibitors of Inositol hexaphosphate kinase 1 (IP6K1); Inositol hexakisphosphate kinase 1 (Homo sapiens), Q92551; IP6K1 kinase, ADP-Glo luminescence, 2 h; hits give low values; activity change, % (series mostly up to about 58 µM); 140,000 tested, 0.81% active; AID 1645851, 2021; in the data active = activity change below about -25%
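ADP-Glo luminescence measures ADP made by human IP6K1 during a 2 h RT reaction with ATP/IP6 (mix at 1.3 mM/130 uM); top library doses 57.5 and 19.1 uM final.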
Each line names hits and unclear results; the compound was inactive in the other large screens; ! = not active in a repeat. Unless noted, calls follow the shape of the dose curve; as a rule, active = well fitted curve in the direction sought with a large enough effect; inconclusive = small, poorly fitted or top-dose-only effect, or another doubt; inactive = no such curve, though single readings can be large; an effect the other way counts as inactive or inconclusive.

CC(C)CC(=O)NC1CCN(c2cn[nH]c(=O)c2)CC1	HEK293 viab inconclusive
COc1ccc(F)c(F)c1C(=O)c1cnc(NC2CCN(S(C)(=O)=O)CC2)nc1N	SNCA expr inhib 14µM, HEK293 viab inconclusive
Cc1ccc(NC(=O)N2CCc3c(C(=O)NC(C)c4cccnc4)cccc32)cc1 (stereo unspecified)	SNCA expr inhib 4µM
Nc1cc(-c2ccncc2)c[nH]c1=O	GPT2 inhibitor 10µM
CC(C)CC(=O)Nc1n[nH]c2c1CN(C(=O)C1CCN(C)CC1)C2(C)C	SNCA expr inhib 0.54µM, HEK293 viab inconclusive
C1=C/COCc2cc(ccc2OCCN2CCCC2)Nc2nccc(n2)-c2cccc(c2)COC/1	GPT2 inhibitor inconclusive, HEK293 viab 9.5µM (no result: SNCA expr inhib)
CCOc1ccc(C2CC(=O)NC(NC(=O)c3ccc(C)cc3)=N2)cc1 (stereo unspecified)	none (no result: GPT2 inhibitor)
Cc1cc(C)cc(NC(=O)c2cc(-c3ccc[nH]3)n[nH]2)c1	none
CC1(C)OC2=C(C(=O)c3ccccc3C2=O)[C@H](NCc2ccccc2)[C@H]1O	SNCA expr inhib 12µM, GPT2 inhibitor 14µM, HEK293 viab 14µM (no result: IP6K1 inhibitor)
Cc1c(Cl)cccc1-n1ncc(C(=O)N2CCc3ccccc3C2)c1C1CCN(C(=O)OC(C)(C)C)CC1	SNCA expr inhib 22µM (no result: GPT2 inhibitor)
COc1ccc(NC(=O)c2cc(-c3ccc[nH]3)n[nH]2)cc1	none
CC(C(=O)NCc1ccccc1)N1Cc2ccccc2C1=O (stereo unspecified)	none (no result: GPT2 inhibitor)
COc1ccccc1-c1cccc(CN2CCC(NC(=O)Cc3ccc(C(F)(F)F)cc3)CC2)c1	none
Cn1cccc1CN1CCCC2(CC(Cc3ccccc3)=NO2)C1 (stereo unspecified)	none
CN(C)c1nccnc1OC1CCN(C(=O)CCCc2ccccc2)C1 (stereo unspecified)	none
O=C(c1ccncc1)N1CCCN(c2ccnc3ccnn23)CC1	none
CN(C)CCn1nnnc1SCC1=C(C(=O)O)N2C(=O)[C@@H](NC(=O)Cc3csc(N)n3)[C@H]2SC1	GPT2 inhibitor 18µM
Cc1ccc(NC(=O)N2CCc3c(C(=O)NCCCN4CCCC4=O)cccc32)cc1	SNCA expr inhib 2µM
CC(=O)N(C)C1(c2ccccc2)CCN(CCC[C@]2(c3ccc(Cl)c(Cl)c3)CCCN(C(=O)c3ccccc3)C2)CC1	SNCA expr inhib 1.7µM, GPT2 inhibitor inconclusive, HEK293 viab 2.2µM!
C/C=C(/C)C(=O)O[C@H]1[C@H](OC(=O)/C(C)=C\C)[C@@]23C(CC1(C)C)[C@]1(CCC4[C@@]5(C)CC[C@H](O[C@@H]6O[C@H](C(=O)O)[C@@H](O)[C@H](O[C@@H]7O[C@H](CO)[C@H](O)[C@H](O)[C@H]7O[C@@H]7O[C@@H](C)[C@H](O)[C@@H](O)[C@H]7O[C@@H]7OC[C@@H](O)[C@H](O)[C@H]7O)[C@H]6O[C@@H]6O[C@H](CO)[C@H](O)[C@H](O)[C@H]6O)C(C)(C)C5CC[C@@]4(C)[C@]1(C)C[C@H]2O)O[C@H]3O (stereo partly specified)	HEK293 viab 3.6µM (no result: SNCA expr inhib)
COc1ccc(C2CC(c3ccccc3)=NN2c2ccc(S(N)(=O)=O)cc2)cc1 (stereo unspecified)	SNCA expr inhib 14µM
Cc1[nH]nc2ccc(-c3cncc(OC[C@@H](N)Cc4ccccc4)c3)cc12	SNCA expr inhib 0.17µM, HEK293 viab 9.5µM!
O=C(C1CCCC1)N1CCCC(C(=O)N2CCC(c3nc4ncccc4[nH]3)C2)C1 (stereo unspecified)	GPT2 inhibitor inconclusive
O=C(NCc1ccccc1)c1csc(Nc2ccncn2)n1	SNCA expr inhib 9.6µM, HEK293 viab inconclusive
COCC1CN(C)CC12CCN(Cc1ccc(OC)c(OC)c1Cl)CC2 (stereo unspecified)	none
CNC(=O)c1cc(C2CC2)nc2onc(C3CCN(C(=O)Cc4ccc(F)cc4)C3)c12 (stereo unspecified)	none (no result: SNCA expr inhib, GPT2 inhibitor, HEK293 viab)
c1ccc2oc(-c3ccnc4ncnn34)cc2c1	none
CCc1ccc(NC(=O)c2cc(-c3ccc[nH]3)n[nH]2)cc1	none
Cc1cccc(C(=O)Nc2ccc(N3CCC(CCN4CCOCC4)CC3)c(C(=O)O)c2)c1	SNCA expr inhib inconclusive (no result: GPT2 inhibitor)
COCc1nc(C2CC(N)C2)cc(N2CCC(NS(C)(=O)=O)CC2)n1 (stereo unspecified)	SNCA expr inhib inconclusive
C=C(C=O)[C@]1(O)C[C@@]2(C)C(=CC1=O)C=C[C@H](OC(=O)/C=C/C=C/[C@H](C)CC)[C@@H]2C	HEK293 viab 8.2µM (no result: SNCA expr inhib)
Cc1cccc(CNC(=O)c2csc(N3CCN(c4ccccc4)CC3)n2)c1	none
COc1ccc2[nH]c3c(c2c1)CCNC31CCN(C(=O)c2cccn2C)CC1	SNCA expr inhib 25µM
COc1ccc(Nc2nc(-c3c(C)noc3C)cc3cc(CN(C)C)oc23)cn1	HEK293 viab inconclusive
CC[C@@H]1[C@@H](NC(=O)CCCn2nnc(-c3ccc(F)cc3)n2)[C@@H]2CCO[C@H]12	none
O=C(Cn1c(=O)n(-c2ccc(Cl)cc2)c(=O)c2c3c(sc21)CCC3)c1ccc(F)cc1	SNCA expr inhib 20µM (no result: GPT2 inhibitor)
COc1cccc(CNC(=O)C2CCc3nnc(CNC(=O)NC(C)(C)C)n32)c1 (stereo unspecified)	none
COc1ccccc1C(=O)N1CCCC(C(=O)N2CCCC(c3nc4ncccc4[nH]3)C2)C1 (stereo unspecified)	none
COc1ccc(NC(=O)Cn2c(=O)n(-c3ccc(C)c(C)c3)c(=O)c3c4c(sc32)CCCCC4)cc1Cl	HEK293 viab inconclusive, IP6K1 inhibitor -33 (no result: GPT2 inhibitor)
C=CC(=O)Nc1cccc(Nc2nc(Nc3ccc(OCCOC)cc3)ncc2F)c1	HEK293 viab 9.5µM (no result: SNCA expr inhib)
CNC(=O)CNC(=O)c1cccc(-c2ccc(SC)cc2)c1	none
Cc1noc(C)c1Cc1ccc(C(=O)N2CCC(c3nc(CCOCC4CC4)no3)C2)o1 (stereo unspecified)	none
CCn1c2ccccc2c2cc(CN3CCN(Cc4ccc(Br)cc4)CC3)ccc21	IP6K1 inhibitor -58 (no result: GPT2 inhibitor)
COC(=O)[C@@H]1Cc2ncn(Cc3ccc(OC)cc3)c2CN1Cc1ccc(OC)cc1	none
CC(C)(C)NC(=O)Nc1cccc(Nc2ncc(F)c(NC(C)(C)CO)n2)c1	none
Cc1nc(CC2CCN(C(=O)c3cc4c(s3)CCC(C)C4)CC2)no1 (stereo unspecified)	none
COc1ccc(NC(=O)N2CCc3c(C(=O)NC(C)C)cccc32)cc1	SNCA expr inhib 3.5µM
O=C(Cc1ccccc1)Nc1sc2c(c1C(=O)Nc1ccc(Cl)cc1)CCCC2	IP6K1 inhibitor -30 (no result: GPT2 inhibitor)
